Measured values reported in PubChem BioAssay (EPA / NIEHS).
Active and inactive are the calls of the source. Rule for the calls: active = hit-call score of the fitted dose curve at least 0.9, where 1 is the maximum; inactive = score below 0.9.

Assays:
[1] = read-out: TIMP metallopeptidase inhibitor 2 (TIMP2), TIMP2 (gene 7077); experiment: BSK_KF3CT_TIMP2: BioMAP Diversity Plus: KF3CT Assay for TIMP metallopeptidase inhibitor 2 (TIMP2) Biomarker Activity (AID 2283071); conditions: primary human keratinocytes with fibroblasts; actives raise or lower the signal
Summary of the method: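 TIMP-2 measured by ELISA at 24 h in human keratinocyte/fibroblast primary co-cultures exposed to chemicals. Both increases and decreases were fitted against DMSO. Parallel cultures were stained with SRB for total protein as an overt-cytotoxicity check.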

[2] = read-out: Transforming growth factor beta 1 (TGFb1), TGFB1 (gene 7040); experiment: BSK_KF3CT_TGFb1: BioMAP Diversity Plus: KF3CT Assay for Transforming growth factor beta 1 (TGFb1) Biomarker Activity (AID 2283072); conditions: primary human keratinocytes with fibroblasts; actives raise or lower the signal
Summary of the method: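 ELISA quantifies TGF-b1 at 24 h post-dose in a primary human skin co-culture of keratinocytes and fibroblasts, with gain or loss judged against DMSO. Parallel SRB total-protein staining flags overt cytotoxicity.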

[3] = read-out: C-C motif chemokine 2 (Homo sapiens) (UniProt P13500); experiment: BSK_KF3CT_MCP1: BioMAP Diversity Plus: KF3CT Assay for Monocyte Chemoattractant Protein 1 (MCP1/CCL2) Biomarker Activity (AID 2283073); conditions: primary human keratinocytes with fibroblasts; actives raise or lower the signal
Summary of the method: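 Biomarker MCP-1 is measured by ELISA in primary human keratinocytes co-cultured with foreskin fibroblasts, 24 h after chemical treatment; DMSO serves as the negative control and activity baseline.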

[4] = read-out: Matrix Metallopeptidase 9 (MMP9), MMP9 (gene 4318); experiment: BSK_KF3CT_MMP9: BioMAP Diversity Plus: KF3CT Assay for Matrix Metallopeptidase 9 (MMP9) Biomarker Activity (AID 2283074); conditions: primary human keratinocytes with fibroblasts; actives raise or lower the signal
Summary of the method: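 ELISA read-out of MMP-9 at 24 h post-dosing in a co-culture of human skin keratinocytes and foreskin fibroblasts. Gain or loss of signal was fitted in both directions against DMSO.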

[5] = read-out: urokinase plasminogen activator (uPA), PLAU (gene 5328); experiment: BSK_KF3CT_uPA: BioMAP Diversity Plus: KF3CT Assay for urokinase plasminogen activator (uPA) Biomarker Activity (AID 2283075); conditions: primary human keratinocytes with fibroblasts; actives raise or lower the signal
Summary of the method: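 Skin co-culture (keratinocytes + foreskin fibroblasts), human primary; 24 h post-dose; uPA by ELISA; gain/loss fit vs DMSO baseline.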

CD40, CD40 (gene 958) [6] = experiment: BSK_LPS_CD40: BioMAP Diversity Plus: LPS Assay for CD40 Biomarker Activity (AID 2283076); conditions: primary human HUVEC with PBMC; actives raise or lower the signal
Summary of the method: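 Using a multiplexed primary human co-culture (umbilical vein endothelium plus PBMC), CD40 was read by ELISA 24 h after dosing, with cytotoxicity tracked by sulforhodamine B staining of parallel cultures and activity fitted bidirectionally versus DMSO.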

[7] = read-out: E-selectin (Homo sapiens) (UniProt P16581); experiment: BSK_LPS_Eselectin: BioMAP Diversity Plus: LPS Assay for Eselectin Biomarker Activity (AID 2283077); conditions: primary human HUVEC with PBMC; actives raise or lower the signal
Summary of the method: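 Dose chemical onto LPS-driven HUVEC/PBMC co-culture; after 24 h, run ELISA for E-selectin; fit up- and down-going responses relative to DMSO control.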

[8] = read-out: Interleukin-8 (IL8), CXCL8 (gene 3576); experiment: BSK_LPS_IL8: BioMAP Diversity Plus: LPS Assay for Interleukin-8 (IL8) Biomarker Activity (AID 2283078); conditions: primary human HUVEC with PBMC; actives raise or lower the signal
Summary of the method: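 In this LPS system, chemical-treated human umbilical vein endothelium/PBMC co-cultures were harvested at 24 h for IL-8 ELISA.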

[9] = BSK_LPS_SRB: Viability Assessment in the BioMAP Diversity Plus: LPS Assay (AID 2283079); conditions: primary human HUVEC with PBMC;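 note: total protein by sulforhodamine B absorbance as a cytotoxicity measure; measured one day after compound addition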
Summary of the method: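 Cytotoxicity endpoint in human endothelial–PBMC co-culture: 24 h exposure, then SRB (0.1%) staining, 560 nm read.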

[10] = read-out: Interleukin-1 alpha (IL1a), IL1A (gene 3552); experiment: BSK_LPS_IL1a: BioMAP Diversity Plus: LPS Assay for Interleukin-1 alpha (IL1a) Biomarker Activity (AID 2283080); conditions: primary human HUVEC with PBMC; actives raise or lower the signal
Summary of the method: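 Primary human HUVEC and PBMC co-culture stimulated with LPS is dosed and harvested at 24 h. Both increases and decreases in ELISA-measured IL-1a are scored relative to DMSO.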

[11] = read-out: Monocyte Chemoattractant Protein-1 (MCP1), CCL2 (gene 6347); experiment: BSK_LPS_MCP1: BioMAP Diversity Plus: LPS Assay for Monocyte Chemoattractant Protein-1 (MCP1) Biomarker Activity (AID 2283081); conditions: primary human HUVEC with PBMC; actives raise or lower the signal
Summary of the method: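 Values derive from bidirectional fitting against DMSO of ELISA-measured MCP-1 in a human primary endothelial and mononuclear cell co-culture, 24 h after chemical addition under LPS activation.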

[12] = BSK_LPS_PGE2: BioMAP Diversity Plus: LPS Assay for Prostaglandin E2 (PGE2) Biomarker Activity (AID 2283082); conditions: primary human HUVEC with PBMC; actives raise or lower the signal
Summary of the method: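 PGE2 release measured by ELISA in an LPS-activated co-culture of human umbilical vein endothelial cells and peripheral blood mononuclear cells, read at 24 h post-dosing. DMSO served as baseline for bidirectional curve fitting.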

[13] = read-out: Macrophage colony-stimulating factor (MCSF), CSF1 (gene 1435); experiment: BSK_LPS_MCSF: BioMAP Diversity Plus: LPS Assay for Macrophage colony-stimulating factor (MCSF) Biomarker Activity (AID 2283083); conditions: primary human HUVEC with PBMC; actives raise or lower the signal
Summary of the method: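 Bidirectional fit versus DMSO of ELISA-measured M-CSF in co-cultured human umbilical vein endothelial cells and PBMC, sampled 24 h after dosing.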

[14] = read-out: Tissue Factor, F3 (gene 2152); experiment: BSK_LPS_TissueFactor: BioMAP Diversity Plus: LPS Assay for Tissue Factor Biomarker Activity (AID 2283084); conditions: primary human HUVEC with PBMC; actives raise or lower the signal
Summary of the method: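 Read-out: CD142 ELISA, 24 h. System: LPS-driven human endothelial/PBMC co-culture. Analysis: up- or down-signal fitted against DMSO.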

[15] = read-out: Tumor necrosis factor (Homo sapiens) (UniProt P01375); experiment: BSK_LPS_TNFa: BioMAP Diversity Plus: LPS Assay for Tumour Necrosis Factor alpha (TNFa) Biomarker Activity (AID 2283085); conditions: primary human HUVEC with PBMC; actives raise or lower the signal
Summary of the method: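 TNFa was quantified by ELISA in LPS-activated co-cultures of human endothelial cells and PBMC, 24 h post-dosing. Both increases and decreases versus DMSO were fitted.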

[16] = read-out: Vascular cell adhesion molecule 1 (VCAM1), VCAM1 (gene 7412); experiment: BSK_LPS_VCAM1: BioMAP Diversity Plus: LPS Assay for Vascular cell adhesion molecule 1 (VCAM1) Biomarker Activity (AID 2283086); conditions: primary human HUVEC with PBMC; actives raise or lower the signal
Summary of the method: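 VCAM-1 quantified by ELISA in an LPS-activated co-culture of human endothelial cells and peripheral blood mononuclear cells, read 24 h post-treatment. Fitted in both directions versus DMSO; parallel SRB staining flags overt cytotoxicity.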

CD38, CD38 (gene 952) = experiment: BSK_SAg_CD38: BioMAP Diversity Plus: SAg Assay for CD38 Biomarker Activity (AID 2283087); conditions: primary human HUVEC with PBMC; actives raise or lower the signal
Summary of the method: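 CD38 quantified by ELISA (fluorescence) in a superantigen-activated endothelial cell–PBMC co-culture at 24 h post-dose. Activity fitted in both directions relative to DMSO; parallel SRB and Alamar Blue cytotoxicity read-outs.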

CD40, CD40 (gene 958) [17] = experiment: BSK_SAg_CD40: BioMAP Diversity Plus: SAg Assay for CD40 Biomarker Activity (AID 2283088); conditions: primary human HUVEC with PBMC; actives raise or lower the signal
Summary of the method: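 Endpoint derived by fitting increases or decreases versus DMSO controls. CD40 is detected by fluorescence ELISA in a human vascular co-culture of endothelium and PBMC at 24 h.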

CD69, CD69 (gene 969) = experiment: BSK_SAg_CD69: BioMAP Diversity Plus: SAg Assay for CD69 Biomarker Activity (AID 2283089); conditions: primary human HUVEC with PBMC; actives raise or lower the signal
Summary of the method: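 HUVEC co-cultured with PBMC were dosed with chemical, and CD69 was measured by ELISA with fluorescence read-out 24 h later. Bidirectional curve fitting used DMSO as negative control and activity baseline.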

E-selectin (Homo sapiens), sequence (P16581 whole entry, looked up): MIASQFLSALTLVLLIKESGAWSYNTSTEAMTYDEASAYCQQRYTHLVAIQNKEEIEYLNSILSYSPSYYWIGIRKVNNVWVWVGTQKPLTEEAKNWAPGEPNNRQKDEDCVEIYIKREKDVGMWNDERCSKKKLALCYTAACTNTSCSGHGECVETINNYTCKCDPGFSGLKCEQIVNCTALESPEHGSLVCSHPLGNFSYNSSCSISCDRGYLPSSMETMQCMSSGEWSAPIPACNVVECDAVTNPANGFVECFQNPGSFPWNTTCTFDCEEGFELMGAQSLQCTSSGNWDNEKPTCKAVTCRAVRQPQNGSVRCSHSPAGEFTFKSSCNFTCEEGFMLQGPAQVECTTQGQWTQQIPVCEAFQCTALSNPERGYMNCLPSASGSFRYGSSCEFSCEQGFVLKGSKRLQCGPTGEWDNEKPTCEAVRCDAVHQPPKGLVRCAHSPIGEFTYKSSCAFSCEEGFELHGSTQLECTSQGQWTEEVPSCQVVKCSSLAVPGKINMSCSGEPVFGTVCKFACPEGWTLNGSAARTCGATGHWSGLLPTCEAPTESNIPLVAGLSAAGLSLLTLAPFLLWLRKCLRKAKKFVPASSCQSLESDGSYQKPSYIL
Tumor necrosis factor (Homo sapiens), sequence (P01375 whole entry, looked up): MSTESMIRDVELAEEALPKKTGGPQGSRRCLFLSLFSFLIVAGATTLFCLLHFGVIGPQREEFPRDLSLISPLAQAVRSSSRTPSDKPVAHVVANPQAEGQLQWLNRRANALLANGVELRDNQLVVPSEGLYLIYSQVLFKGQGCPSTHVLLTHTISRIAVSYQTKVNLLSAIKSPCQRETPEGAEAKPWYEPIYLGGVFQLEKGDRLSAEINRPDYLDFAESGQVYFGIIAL

Compound | outcome [1] | outcome [2] | outcome [3] | outcome [4] | outcome [5] | outcome (CD40, CD40 (gene 958) [6]) | outcome [7] | outcome [8] | AC50 [9] | outcome [10] | outcome [11] | outcome [12] | outcome [13] | outcome [14] | outcome [15] | outcome [16] | outcome (CD38, CD38 (gene 952)) | outcome (CD40, CD40 (gene 958) [17]) | outcome (CD69, CD69 (gene 969)) | outcome [9]
Cc1ccn2nc(S(=O)(=O)Nc3c(F)cccc3F)nc2n1 | inactive | inactive | inactive | inactive | inactive | inactive | inactive | inactive | 1060 nM (active) | inactive | inactive | inactive | inactive | inactive | inactive | inactive | inactive | inactive | inactive | 
CCC(=NOC/C=C/Cl)C1=C(O)CC(C2CCOCC2)CC1=O (stereo not given) | inactive | inactive | inactive | inactive | inactive | inactive | inactive | inactive |  | inactive | inactive | inactive | inactive |  | inactive | inactive | inactive | inactive | inactive | inactive
C#CC(C)(C)NC(=O)c1cc(Cl)cc(Cl)c1 | inactive | inactive | inactive | inactive | inactive | inactive | inactive | inactive |  | inactive | inactive | inactive | inactive |  | inactive | inactive | inactive | inactive | inactive | inactive
